The experiment deals with Caenorhabditis elegans L1 (N2). The experiment in a line: survival and reproduction score of C. elegans L1 (0: 0-10 living worms, 1: 11-20, 2: 21-50, 3: >50, 4: overgrown) (score 0-4); higher = more worms, less nematicidal, active = 1 or less; extreme values may be limits of the assay. The settings on record: 60 µM; 6 days; temperature: 20 °C. In short, it runs like this: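 Worm survival and reproduction were recorded as an ordinal score of living worms per well, read under a dissection microscope. Each 96-well well held about 20 synchronized C. elegans N2 L1s with E. coli HB101 in liquid NGM and compound at 60 µM final (0.6% v/v DMSO), sealed and shaken at 200 rpm, 20 °C, for 6 days. Scores ranged from 0 (0–10 worms) to 4 (overgrown, starved) and were the mean of two biological replicates.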
With `CCOC(=O)c1sc(NC(=O)CSc2nnc(-c3ccc(Cl)cc3)o2)c(C#N)c1C`, the “survival and reproduction score” value was 4 (inactive).

As for `COc1nc(C)ccc1-c1noc(-c2ccccc2Br)n1`, the “survival and reproduction score” value was 4 (inactive).

Take `Cc1cc(C)c(OCc2nc(-c3ccncc3)no2)c(C)c1`: the “survival and reproduction score” value is 4 (inactive).

Consider `c1ccc(-c2nnc(SCc3nc4ccccc4[nH]3)o2)cc1`, for which the “survival and reproduction score” value was 4 (inactive).

Consider `Cn1cc(C(=O)CSc2nnc(-c3cccc(Cl)c3)o2)c2ccccc21`, for which the “survival and reproduction score” value was 4 (inactive).

Turning to `O=C(CSc1nnc(-c2ccco2)o1)Nc1ccc(Br)cn1`, the “survival and reproduction score” value was 4 (inactive).

With `Cc1cc(NC(=O)CSc2nnc(-c3ccccc3Cl)o2)no1`, the “survival and reproduction score” value is 4 (inactive).

The values are drawn from the supplement of paper PMC11219838.
